From PubChem BioAssay AID1508622 (National Center for Advancing Translational Sciences (NCATS), 2021)
Active and inactive are the calls of the source. A call without a number means that no potency is given here. Calls come from the whole dose curve; as a rule, active = well fitted activation curve with a large enough effect; inconclusive = small, poorly fitted or top-dose-only effect; inactive = no such curve, though single readings can be large or run the other way.

Experiment: Confirmatory qHTS for Identification of Small Molecule Activators of Huntingtin-Antisense Promoter Activity
Conditions: HEK293 HTT-AS promoter firefly luciferase reporter, 24 h; series mostly up to 57.5 µM
Method in brief: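 HEK293 luciferase reporter cells, 2,500/well, cultured 24 h, then exposed to compounds at up to 57.5 uM final for 24 h at 37C. Firefly luciferase luminescence read; normalized to vehicle (0%) and zero RLU (-100%).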
Potency is the fitted concentration of half-maximal effect.

| Compound | Potency |
| --- | --- |
| CC(C)[C@H](C(=O)Nc1ccc(C(=O)NO)cc1)c1ccccc1 | 1900 nM (active) |
| COc1cc(NC(=O)NC(C)c2c(-n3cccc3)sc3c2CCCC3)cc(OC)c1OC (stereo not given) | inactive |
| CC1=C(C(=O)Nc2ccc(Cl)cc2)C(c2ccccc2C)n2ncc(C(=O)Nc3ccc(C)cc3)c2N1 (stereo not given) | inactive |
| CCOc1ccc(-c2nc(CSCC(=O)NCCc3ccccc3)c(C)o2)cc1 | inactive |
| COc1cccc(NS(=O)(=O)c2ccc3[nH]cc(C(=O)NCCc4ccc(C)cc4)c(=O)c3c2)c1 | inactive |
| CN(C)c1ccc(C(=O)Nc2sc(Nc3ccccc3)nc2C(N)=O)cc1 | inactive |
| O=C(c1ccc(CS(=O)c2ccccc2Cl)o1)N1CCN(c2cccc(C(F)(F)F)c2)CC1 (stereo not given) | inactive |
| Cc1ccc(NC(=O)Cn2cc(S(=O)(=O)Cc3ccccc3)c3ccccc32)cc1C | inactive |
| CCCS(=O)(=O)NCCc1sc2nc(-c3ccc(Cl)cc3)nn2c1C | inactive |
| CCOc1ccc(C(NC(=O)c2cc(OC)c(OC)c(OC)c2)c2cc(Cl)c3cccnc3c2O)cc1 (stereo not given) | inactive |
| CSc1cccc(NC(=O)C2CCN(C(=O)c3cnn(-c4ccccc4)c3-n3cccc3)CC2)c1 | inactive |
| CCn1c(CN2CCCCC2)nc2cc(NC(=O)c3ccc([N+](=O)[O-])cc3)ccc21 | inactive |
| COc1ccc(C(=O)Oc2c(Sc3ccccc3)c(C)nn2-c2ccccc2)c(OC)c1 | inactive |
| CCc1c(C)nc2nncn2c1NCc1ccc(OC)cc1 | inactive |
| CCc1ccc(CNC(=O)c2cc3cc(S(=O)(=O)N4CCCCC4)ccc3n2C)cc1 | inactive |
